RE007 growth inh – less growth of the S. pombe RE007 Vpr strain; S. pombe RE007 Vpr strain, BacTiter-Glo ATP luminescence, 24 h; Potency, µM (highest dose often 92.2 µM), most hits filed as inhibitors; actives 0.21% (n = 360,000); AID 651644; active = well fitted falling curve with a large enough effect; inconclusive = small, poorly fitted or top-dose-only effect; inactive = no such curve, though single readings can be large or run the other way; note: nearly all actives have a fitted effect of over 50% in size
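Fission yeast RE007 carrying one integrated HIV-1 vpr copy, seeded at OD 0.01 in PMG+AL medium with 23 nL pinned compound. Grown 24 h at 30 degrees; viability read by BacTiter-Glo luminescence after 5 min.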
AmpC inh no detg – inhibitors of E. coli AmpC beta-lactamase without detergent. P00811. AmpC nitrocefin hydrolysis, absorbance 480 nm, 0.0001% Triton. Potency, µM (titrated, usually from 57.1 µM), actives largely listed as inhibitors. actives 0.52% (n = 330,000); note: nearly all actives have a fitted effect of over 20% in size
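20 mM phosphate pH 7.0 + 0.01% (detergent screen) or 0.0001% Triton X-100; 5.3 nM AmpC reagent; cpd preinc 15 min RT; nitrocefin (800 uM stock) to start; A480 q20 s × 4 min; Activity was normalised to no-enzyme and no-compound control wells.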
AmpC inh detg – blocks E. coli AmpC beta-lactamase in detergent assay | P00811 | AmpC hydrolysis of nitrocefin, absorbance 480 nm, 0.01% Triton | Potency, µM (titrated, usually from 114 µM), most hits filed as inhibitors | actives 0.041% (n = 370,000); note: nearly all actives have a fitted effect of over 25% in size
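20 mM phosphate pH 7.0 + 0.01% (detergent screen) or 0.0001% Triton X-100; 5.3 nM AmpC reagent; cpd preinc 15 min RT; nitrocefin (800 uM stock) to start; A480 q20 s × 4 min; Activity was normalised to no-enzyme and no-compound control wells.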
Sm TGR inh – inhibitors of Schistosoma mansoni thioredoxin glutathione reductase. purified TGR, DTNB reduction, TNB absorbance 405 nm. AID 485364. Q962Y6. Potency, µM (top dose mostly 114 µM), actives largely listed as inhibitors. actives 3% (n = 360,000); note: nearly all actives have a fitted effect of over 60% in size
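Kinetic colorimetric format: TGR-catalysed, NADPH-driven DTNB reduction monitored via TNB absorbance. Enzyme dispensed at 20 nM; compound exposure 15 min at room temperature before reaction start.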
Giardia FBPA inh – blocks Giardia fructose-bisphosphate aldolase activity. A8B2U2. purified Giardia FBPA. Potency, µM (titrated, usually from 59.6 µM), most hits filed as inhibitors. actives 0.71% (n = 290,000). AID 2451; note: nearly all actives have a fitted effect of over 55% in size
Target sequence (A8B2U2 whole entry, looked up): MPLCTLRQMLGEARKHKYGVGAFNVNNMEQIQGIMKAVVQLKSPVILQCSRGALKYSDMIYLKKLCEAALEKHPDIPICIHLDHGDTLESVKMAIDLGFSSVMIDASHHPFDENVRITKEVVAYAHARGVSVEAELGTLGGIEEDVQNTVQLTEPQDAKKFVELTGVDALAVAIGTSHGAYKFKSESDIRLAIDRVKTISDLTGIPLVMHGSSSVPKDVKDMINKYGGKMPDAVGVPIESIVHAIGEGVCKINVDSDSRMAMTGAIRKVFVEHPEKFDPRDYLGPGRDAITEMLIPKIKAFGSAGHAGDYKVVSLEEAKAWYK
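40 nM FBPA preincubated 10 min at RT with compound (up to 57.5 uM final), then substrate plus GAPDH/TPI/NAD/arsenate coupling and diaphorase/resazurin added. Fluorescence read after 20 min at RT, 525/598 nm.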
Numbers stand for hits; i = inactive; ? = inconclusive; nt = not tested or not shown; [ ] = remark or other dose. Rows were chosen to be rich in hits. Some 3.4% of all compounds tested hit in one or more screens of this group. Unless noted, calls come from the whole dose curve; as a rule, active = well fitted curve in the direction sought with a large enough effect; inconclusive = small, poorly fitted or top-dose-only effect, or another doubt; inactive = no such curve, though single readings can be large; an effect the other way counts as inactive or inconclusive.

SMILES | RE007 growth inh | AmpC inh no detg | AmpC inh detg | Sm TGR inh | Giardia FBPA inh
CCCCSc1nc(C)cc(NC(=S)Nc2ccc(OC)cc2)n1 | i | i | i | i | i
CC(=O)Nc1ccc(C(=O)NCCCOC(C)C)cc1 | i | i | i | i | i
N=c1c[n+](C2CCCCC2)[n-]o1 | i | i | ? | i | i
COC(=O)c1cccc(-n2c(CCC(=O)O)ccc2-c2cccs2)c1 | i | i | i | 3.5µM | i
Cn1c(=O)c(Cc2ccccc2)c(O)c2ccccc21 | i | i | i | i | i
O=C(c1cncc(Br)c1)N1CCN(S(=O)(=O)c2ccccc2C(F)(F)F)CC1 | i | i | i | i | i
Cc1[nH]c(=S)c(C#N)c(-c2ccccc2)c1C(=O)Nc1ccccc1 | i | i | i | i | ?
COc1ccc2c(c1)NC(c1ccc(N(C)C)cc1)c1cccn1-2 (stereo not given) | i | i | i | 50.1µM | ?
Nc1ccc(Br)c2cccnc12 | i | i | i | 50.1µM | ?
O=C(Nc1nccs1)c1ccc(-c2ccc(F)c(Cl)c2)o1 | i | 25µM | i | ? | nt
Cc1ccc(-c2nc(CS(=O)CC(=O)N3CCN(c4ccccc4)CC3)c(C)o2)cc1 (stereo not given) | i | i | i | i | nt
Cc1noc(C)c1NC(=O)N(C)C[C@@H]1Oc2ncc(Br)cc2C(=O)N([C@H](C)CO)C[C@@H]1C | i | nt | nt | nt | nt
OCC[C@@H]1C[C@@H](O)[C@H](O)[C@]2(OCc3ccccc32)O1 | i | i | i | i | i
COc1ccc(NC(=S)Nc2cccc(S(=O)(=O)N3CCCCC3)c2)cc1 | i | i | i | 35µM | i
O=C(N/N=C/c1c(O)n(CCc2ccccc2)c(=O)[nH]c1=O)c1ccncc1 | nt | i | i | 17.8µM | i
COC(=O)C1=C(C)NC(=O)NC1c1ccc(-c2ccc(F)cc2)o1 (stereo not given) | i | i | i | 14.1µM | i
Cc1ccc(C2CC(=O)NC(SCc3ccccc3)=C2C#N)o1 (stereo not given) | i | i | i | ? | i
O=c1c(Cc2ccccc2)c(O)c2cccc3c4c(n1c23)CCCC4 | i | 7.9µM | i | i | i
Cn1c(=O)c2c(ncn2CCN(CCO)Cc2ccccc2)n(C)c1=O | i | i | i | 44.7µM | i
Cc1ccccc1-c1nc(CS(=O)(=O)CC(=O)NC2CCCC2)c(C)o1 | i | i | i | 40µM | i
Cc1ccc(-c2ccc(CCC(=O)O)n2NC(=O)c2cccs2)cc1 | i | i | i | i | ?
O=C(/C=C/c1ccco1)NC(=S)Nc1ccc(Cl)cn1 | ? | i | i | 35µM | i
Cc1cc(C)cc(NC(=O)c2ccc([N+](=O)[O-])o2)c1 | ? | i | i | 35µM | i
N=C1S/C(=C\c2ccc(-c3ccccc3C(=O)O)o2)C(=O)N1c1ccc2c(c1)OCO2 | i | i | i | i | i
CCOc1ccc(NC(=O)CN(C)C(=O)C2CC(=O)N(Cc3ccco3)C2)cc1OCC (stereo not given) | i | i | ? | 45µM | nt
SMILES | RE007 growth inh | AmpC inh no detg | AmpC inh detg | Sm TGR inh | Giardia FBPA inh
COc1cc(OC)nc(-n2ncc(Br)c(Br)c2=O)n1 | i | i | i | 1.8µM | i
S=C1NC2=C(CCCC2=C2SCCS2)C(c2ccccc2)N1 (stereo not given) | i | i | i | i | i
O=c1c2cc(F)ccc2sn1-c1ccc(F)cc1 | 11µM | i | i | i | nt
CCCn1nc2cc(C(=O)NCc3ccc4c(c3)OCO4)ccc2c1OCC | i | i | i | i | i
COC(=O)c1ccc(S(=O)(=O)NCc2cccc(OC)c2)n1C | i | i | i | i | i
O=C(CSc1n[nH]c(-c2ccccc2Cl)n1)NCCCc1ccccc1 | nt | nt | i | i | nt
COc1ccc2c(COC(=O)c3cccc(S(=O)(=O)NCC(C)C)c3)cc(=O)oc2c1 | i | i | i | 89µM | i
C=C(C)C1COc2cc3oc(=O)ccc3cc2O1 (stereo not given) | nt | nt | nt | nt | i
